# According to paper PMC7862700, “An all-to-all approach to the identification of sequence-specific readers for epigenetic DNA modifications on cytosine”:
# What was measured:
# Assay in all cases: DAPPL (digital affinity profiling via proximity ligation, sequencing); 10 mM Tris-HCl pH 7.5, 50 mM NaCl, 1 mM DTT, 4% glycerol, room temperature, 30 min; GST-TFs on glutathione beads, 16-mer random dsDNA library, 0.1% formaldehyde crosslink after washing; high values mean tight binding
# Conditions in all cases: protein: recombinant; tags: N-terminal GST; dsDNA, one strand shown
# FLI1 = target: T1, FLI1 (Homo sapiens, UniProt Q01543 1-452)
# T1 sequence: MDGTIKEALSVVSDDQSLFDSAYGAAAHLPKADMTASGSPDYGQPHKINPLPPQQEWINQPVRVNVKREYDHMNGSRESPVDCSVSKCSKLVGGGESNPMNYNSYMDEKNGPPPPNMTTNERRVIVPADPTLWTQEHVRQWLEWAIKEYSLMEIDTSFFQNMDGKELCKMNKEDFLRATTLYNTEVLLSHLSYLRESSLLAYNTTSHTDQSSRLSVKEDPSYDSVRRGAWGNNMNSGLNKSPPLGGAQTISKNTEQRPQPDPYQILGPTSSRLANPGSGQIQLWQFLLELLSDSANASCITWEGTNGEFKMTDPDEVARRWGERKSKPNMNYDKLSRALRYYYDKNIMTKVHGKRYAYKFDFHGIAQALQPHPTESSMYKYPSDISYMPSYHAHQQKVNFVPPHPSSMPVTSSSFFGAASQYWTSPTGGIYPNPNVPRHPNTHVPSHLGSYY
# Outline: (§1)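 Human transcription factors were made in yeast as GST fusions, captured on glutathione beads and barcoded with DNA. With a tag-only sample included, the pool was incubated with 200 nmole of a random double-stranded 16-mer DNA library in Tris/NaCl/DTT/glycerol buffer at room temperature for 30 min, then crosslinked with 0.1% formaldehyde after washing, ligated by proximity, amplified and sequenced. For binding signal, each hexamer's read frequency for a factor is divided by its frequency for the tag-only sample.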
# ELK1 = target: T2, ELK1 (Homo sapiens, UniProt P19419 1-428)
# T2 sequence: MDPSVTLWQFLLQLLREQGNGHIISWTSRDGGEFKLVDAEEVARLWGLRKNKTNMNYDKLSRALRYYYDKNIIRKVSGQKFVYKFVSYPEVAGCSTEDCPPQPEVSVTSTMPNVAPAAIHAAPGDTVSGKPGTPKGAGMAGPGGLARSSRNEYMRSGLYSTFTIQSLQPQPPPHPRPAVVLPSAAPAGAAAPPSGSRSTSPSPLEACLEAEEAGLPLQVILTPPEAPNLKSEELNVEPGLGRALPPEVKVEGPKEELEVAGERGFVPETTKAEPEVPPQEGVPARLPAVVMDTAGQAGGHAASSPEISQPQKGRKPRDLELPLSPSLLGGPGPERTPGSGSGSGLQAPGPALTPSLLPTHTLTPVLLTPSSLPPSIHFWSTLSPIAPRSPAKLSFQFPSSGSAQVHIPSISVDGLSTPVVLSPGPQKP
# Outline: as §1
# GABPA = target: T3, GABPA (Homo sapiens, UniProt Q06546 1-454)
# T3 sequence: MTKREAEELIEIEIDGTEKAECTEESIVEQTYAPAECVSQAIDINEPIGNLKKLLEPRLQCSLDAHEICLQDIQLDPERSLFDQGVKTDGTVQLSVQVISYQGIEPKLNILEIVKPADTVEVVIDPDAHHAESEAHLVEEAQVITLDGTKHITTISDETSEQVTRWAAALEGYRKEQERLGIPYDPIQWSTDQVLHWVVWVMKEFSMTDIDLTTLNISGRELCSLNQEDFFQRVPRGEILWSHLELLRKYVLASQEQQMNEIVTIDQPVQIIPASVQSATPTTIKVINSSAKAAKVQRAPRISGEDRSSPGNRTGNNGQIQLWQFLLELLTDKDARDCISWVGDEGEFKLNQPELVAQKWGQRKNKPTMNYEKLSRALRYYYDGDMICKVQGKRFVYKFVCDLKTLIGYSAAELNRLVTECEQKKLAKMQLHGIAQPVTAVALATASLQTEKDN
# Outline: as §1
# ERG = target: T4, ERG (Homo sapiens, UniProt P11308 1-479)
# T4 sequence: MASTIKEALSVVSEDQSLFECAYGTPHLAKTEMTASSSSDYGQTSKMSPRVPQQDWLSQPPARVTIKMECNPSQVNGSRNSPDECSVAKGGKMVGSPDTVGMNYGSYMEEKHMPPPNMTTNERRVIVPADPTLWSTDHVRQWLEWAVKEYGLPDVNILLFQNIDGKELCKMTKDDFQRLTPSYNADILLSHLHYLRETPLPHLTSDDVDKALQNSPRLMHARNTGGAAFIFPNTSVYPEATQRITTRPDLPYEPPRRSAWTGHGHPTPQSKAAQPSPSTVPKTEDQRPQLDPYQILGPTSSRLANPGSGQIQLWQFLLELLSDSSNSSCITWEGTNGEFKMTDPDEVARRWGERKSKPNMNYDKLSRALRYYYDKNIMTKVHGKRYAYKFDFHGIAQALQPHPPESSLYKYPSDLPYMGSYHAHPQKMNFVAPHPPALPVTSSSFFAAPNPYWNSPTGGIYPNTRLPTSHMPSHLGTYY
# Outline: as §1
# ELF1 = ELF1 (Homo sapiens, UniProt P32519 1-619)
# Outline: as §1
# EHF = target: T5, EHF (Homo sapiens, UniProt Q9NZC4 1-300)
# T5 sequence: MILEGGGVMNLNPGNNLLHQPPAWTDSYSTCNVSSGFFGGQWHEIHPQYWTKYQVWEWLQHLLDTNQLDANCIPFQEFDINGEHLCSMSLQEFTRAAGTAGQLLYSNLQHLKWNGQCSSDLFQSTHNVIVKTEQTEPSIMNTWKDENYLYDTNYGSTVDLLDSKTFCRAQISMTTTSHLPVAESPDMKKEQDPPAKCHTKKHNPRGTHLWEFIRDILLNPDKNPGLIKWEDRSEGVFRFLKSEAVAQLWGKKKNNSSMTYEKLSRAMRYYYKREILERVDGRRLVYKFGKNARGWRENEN
# Outline: as §1
# SPI1 = SPI1 (Homo sapiens, UniProt P17947 1-270)
# Outline: as §1
# SPIB = SPIB (Homo sapiens, UniProt Q01892 1-262)
# Outline: as §1
# ELK3 = target: T6, ELK3 (Homo sapiens, UniProt P41970 1-407)
# T6 sequence: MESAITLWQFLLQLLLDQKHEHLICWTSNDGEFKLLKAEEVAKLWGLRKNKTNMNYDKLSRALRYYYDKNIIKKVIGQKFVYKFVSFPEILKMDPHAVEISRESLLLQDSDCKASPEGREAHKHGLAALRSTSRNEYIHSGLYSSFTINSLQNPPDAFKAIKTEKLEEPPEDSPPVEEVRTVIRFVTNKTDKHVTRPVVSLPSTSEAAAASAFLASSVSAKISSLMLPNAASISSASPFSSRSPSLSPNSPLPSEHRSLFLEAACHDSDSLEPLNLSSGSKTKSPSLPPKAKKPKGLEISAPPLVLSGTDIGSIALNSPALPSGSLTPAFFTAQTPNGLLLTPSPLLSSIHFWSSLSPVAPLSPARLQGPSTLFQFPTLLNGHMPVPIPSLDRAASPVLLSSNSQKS
# Outline: as §1
# SPIB, sequence (Q01892 whole entry): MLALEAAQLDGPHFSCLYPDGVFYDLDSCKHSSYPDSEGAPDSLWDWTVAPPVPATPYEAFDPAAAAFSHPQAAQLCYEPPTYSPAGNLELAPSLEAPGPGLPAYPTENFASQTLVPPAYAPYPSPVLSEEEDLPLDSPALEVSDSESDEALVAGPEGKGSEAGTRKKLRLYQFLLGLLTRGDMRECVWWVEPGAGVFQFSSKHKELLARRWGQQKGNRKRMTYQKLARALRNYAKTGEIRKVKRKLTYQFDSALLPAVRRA
# ELF1, sequence (P32519 whole entry): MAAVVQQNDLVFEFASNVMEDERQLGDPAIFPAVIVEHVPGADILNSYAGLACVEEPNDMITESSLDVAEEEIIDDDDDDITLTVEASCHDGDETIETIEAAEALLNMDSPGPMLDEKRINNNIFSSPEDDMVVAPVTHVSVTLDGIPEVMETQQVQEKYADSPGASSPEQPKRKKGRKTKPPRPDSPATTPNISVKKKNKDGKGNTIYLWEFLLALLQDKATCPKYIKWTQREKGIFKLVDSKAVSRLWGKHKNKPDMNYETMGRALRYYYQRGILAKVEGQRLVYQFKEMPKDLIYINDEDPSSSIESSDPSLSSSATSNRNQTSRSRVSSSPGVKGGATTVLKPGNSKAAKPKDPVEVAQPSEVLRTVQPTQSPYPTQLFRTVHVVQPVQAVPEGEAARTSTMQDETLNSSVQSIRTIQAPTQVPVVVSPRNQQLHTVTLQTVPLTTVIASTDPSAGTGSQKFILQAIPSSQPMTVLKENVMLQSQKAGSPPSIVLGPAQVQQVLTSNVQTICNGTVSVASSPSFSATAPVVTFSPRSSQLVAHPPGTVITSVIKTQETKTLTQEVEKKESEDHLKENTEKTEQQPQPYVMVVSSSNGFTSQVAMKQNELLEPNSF
sequence,measurement,setting,value
TTCGAT,binding signal,FLI1,"1.32 fold enrichment (6-mer frequency, TF over GST control)"
same,binding signal,ELK1,"1.23 fold enrichment (6-mer frequency, TF over GST control)"
same,binding signal,GABPA,"1.22 fold enrichment (6-mer frequency, TF over GST control)"
same,binding signal,ERG,"1.43 fold enrichment (6-mer frequency, TF over GST control)"
same,binding signal,ELF1,"1.41 fold enrichment (6-mer frequency, TF over GST control)"
same,binding signal,EHF,"1.38 fold enrichment (6-mer frequency, TF over GST control)"
same,binding signal,SPI1,"1.29 fold enrichment (6-mer frequency, TF over GST control)"
same,binding signal,SPIB,"1.24 fold enrichment (6-mer frequency, TF over GST control)"
same,binding signal,ELK3,"1.32 fold enrichment (6-mer frequency, TF over GST control)"
